KCNQ2 pot – potentiators of rat KCNQ2 potassium channel. B-score at 10 µM. CHO-K1 KCNQ2, FluxOR thallium flux fluorescence; hits give high values. actives 0.54% (n = 310,000). O88943;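 active = fluorescence ratio B-score at least 3 SD of library B-scores, with initial fluorescence B-score within 3 of them, cut at about 5.3 in these data; same plate scores as AID 2156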;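 also: B-score of peak minus minimum over baseline fluorescence ratio after K+ and Tl+ stimulus; positive B-score means potentiation of KCNQ2 with more thallium influx and brighter signal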
Target sequence (O88943 whole entry, looked up): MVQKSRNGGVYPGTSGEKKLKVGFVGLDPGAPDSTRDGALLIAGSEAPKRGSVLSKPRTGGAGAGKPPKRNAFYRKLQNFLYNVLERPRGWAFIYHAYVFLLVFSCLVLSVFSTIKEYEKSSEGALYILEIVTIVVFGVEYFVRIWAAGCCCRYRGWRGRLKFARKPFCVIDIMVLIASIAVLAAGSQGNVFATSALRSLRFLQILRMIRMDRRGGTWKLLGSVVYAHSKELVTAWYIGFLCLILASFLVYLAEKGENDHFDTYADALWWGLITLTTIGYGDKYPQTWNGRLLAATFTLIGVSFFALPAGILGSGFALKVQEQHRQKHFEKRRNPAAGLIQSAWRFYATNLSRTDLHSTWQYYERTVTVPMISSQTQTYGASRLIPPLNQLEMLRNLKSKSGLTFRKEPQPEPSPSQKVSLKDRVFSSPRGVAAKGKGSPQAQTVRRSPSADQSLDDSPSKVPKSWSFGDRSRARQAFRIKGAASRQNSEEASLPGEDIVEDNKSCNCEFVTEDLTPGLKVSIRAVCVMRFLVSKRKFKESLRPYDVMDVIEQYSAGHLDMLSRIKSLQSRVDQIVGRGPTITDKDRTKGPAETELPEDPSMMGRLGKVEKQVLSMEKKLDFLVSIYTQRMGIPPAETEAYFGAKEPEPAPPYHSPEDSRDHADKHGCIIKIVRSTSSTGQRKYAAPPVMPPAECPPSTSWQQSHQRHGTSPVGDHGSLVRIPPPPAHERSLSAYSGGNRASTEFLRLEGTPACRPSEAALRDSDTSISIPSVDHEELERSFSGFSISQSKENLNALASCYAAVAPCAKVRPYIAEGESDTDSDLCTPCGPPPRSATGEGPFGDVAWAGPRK
KCNQ2 block – KCNQ2 (rat) channel inhibition; CHO-K1 KCNQ2, FluxOR thallium flux, 20 min; hits give low values; actives 1.1% (n = 310,000); AID 2156; B-score at 10 µM;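 active = fluorescence ratio B-score at most minus 3 library SDs, with starting brightness B-score within 2 library SDs, cut at about -5.5 in these data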
* hit, by the source's call. Hits are enriched below; roughly 1.6% of the tested compounds scored in any of these assays.

How did O=C(CNC(c1ccccc1)c1ccccc1)NCc1ccccc1Cl do in these assays?
KCNQ2 pot: -6; KCNQ2 block: -6*

What do the screens show for `COc1ccc(CCN(Cc2cc3ccc(C)cc3[nH]c2=O)C(C)=O)cc1OC`?
KCNQ2 block: inactive

What do the screens show for `COc1ccc(C(O)(C2CCCCC2)C(CN2CCOCC2)c2ccccc2)cc1` (centres undefined)?
KCNQ2 block: inactive

What do the screens show for `Cc1ccc(S(=O)(=O)c2ccc(Oc3cccc(C)c3)cc2)cc1`?
KCNQ2 block: inactive

How did CC(C)c1nc(SCC(=O)N2CCOCC2)c2c(=O)n(C)c(=O)n(C)c2n1 do in these assays?
KCNQ2 pot: 1.8; KCNQ2 block: inactive

How did CCOc1ccc(N2CC(C(=O)NCCc3c[nH]c4ccc(OC)cc34)CC2=O)cc1 (centres undefined) do in these assays?
KCNQ2 pot: 0.82; KCNQ2 block: inactive

How did O=S(=O)(NCCc1ccccn1)c1ccc(OC(F)(F)F)cc1 do in these assays?
KCNQ2 block: inactive

Results for CC(C)(C)c1ccc(CN(Cc2ccccc2)C(c2ccccn2)c2nnnn2C(C)(C)C)cc1 (centres undefined) ?
KCNQ2 pot: -9.4; KCNQ2 block: -9.4*

Results for Cc1ccc(CNC(=O)Nc2ccc(C)cc2)cc1 ?
KCNQ2 pot: 2.5; KCNQ2 block: inactive

How did Cn1nc(-c2ccccn2)nc2c(=O)n(C)c(=O)nc1-2 do in these assays?
KCNQ2 pot: 7.4*; KCNQ2 block: inactive

What do the screens show for `CCS(=O)(=O)c1ccc2oc(SCC(=O)Nc3ccc(OC)cc3OC)nc2c1`?
KCNQ2 pot: 0.67; KCNQ2 block: inactive

How did Cc1ccsc1C(=O)N1CC=C(c2ccccc2)CC1 do in these assays?
KCNQ2 block: inactive

How did Cc1ccc(OCCC(=O)OCC(=O)NCCc2ccc(Cl)cc2)cc1 do in these assays?
KCNQ2 pot: 0.79; KCNQ2 block: inactive

How did COc1ccccc1CNC(=O)c1csc2c1CCCC2 do in these assays?
KCNQ2 pot: -6.5; KCNQ2 block: -6.5*

What do the screens show for `COc1ccc(/C=C2/SC(=S)N(NS(=O)(=O)c3ccccc3)C2=O)cc1`?
KCNQ2 pot: 3.5; KCNQ2 block: inactive

What do the screens show for `COc1cc(NC(=O)CN2CCN(c3ccccn3)CC2)cc(OC)c1OC`?
KCNQ2 block: inactive

How did C/C(=N/NC(=O)CN1CCN(S(=O)(=O)c2ccc(C)cc2)CC1)c1ccco1 do in these assays?
KCNQ2 pot: 0.02; KCNQ2 block: inactive

Results for CCS(=O)(=O)c1ccc(N=Nc2ccc(O)c3ncccc23)c(OC)c1 ?
KCNQ2 pot: 0.63; KCNQ2 block: inactive

How did C=CCOc1cccc(C(=O)N2CCC(CCC(=O)NC3CC3)CC2)c1 do in these assays?
KCNQ2 pot: 1; KCNQ2 block: inactive

How did COc1ccc2nc(N3CCCCC3)c(/C=C3\SC(=S)NC3=O)cc2c1 do in these assays?
KCNQ2 pot: 11*; KCNQ2 block: inactive

How did Cc1ccc(S(=O)(=O)N(CC(=O)Nc2ccccc2-c2ccccc2)c2ccc(C)cc2C)cc1 do in these assays?
KCNQ2 pot: -6; KCNQ2 block: -6*

What do the screens show for `CN1CCN(c2ccc(S(=O)(=O)N3CCOCC3)cc2)CC1`?
KCNQ2 block: inactive

What do the screens show for `O=C(c1c(F)cccc1F)N1CCN(CCOc2ccccc2)CC1`?
KCNQ2 block: inactive

What do the screens show for `Cc1ccc(CCNC(=O)CC(C)CC2=NS(=O)(=O)c3ccccc3N2)cc1` (centres undefined)?
KCNQ2 pot: 1.3; KCNQ2 block: inactive

Results for CCN(CC)S(=O)(=O)c1ccc(Cl)c(OC)c1 ?
KCNQ2 pot: 1.6; KCNQ2 block: inactive

How did Cc1ccc(NC(=O)CC(N)=S)cc1 do in these assays?
KCNQ2 block: inactive

Results for Nc1ccc(S(=O)(=O)c2ccccc2)nc1 ?
KCNQ2 block: inactive

What do the screens show for `CCN(C(=S)NC(=O)c1ccccc1Br)C1CCCCC1`?
KCNQ2 pot: 12*; KCNQ2 block: inactive

What do the screens show for `C/C(CC(=O)Nc1cc(C)ccn1)=N\NC(=O)C(=O)Nc1cccc(C)c1`?
KCNQ2 pot: 5.4*; KCNQ2 block: inactive

What do the screens show for `O=C1[C@H]2[C@@H](c3ccc(F)cc3)N3C(=O)N(c4ccc(Br)cc4)C(=O)[C@@]3(Cc3ccc(Cl)cc3)[C@H]2C(=O)N1C1CCCCC1`?
KCNQ2 block: inactive

Results for O=C(CCN1CCCCC1)c1ccc2c(c1)OCCO2 ?
KCNQ2 block: inactive

How did C=CCOc1ccc(C2C(C(=O)c3ccco3)=C(O)C(=O)N2c2nnc(C)s2)cc1 (centres undefined) do in these assays?
KCNQ2 block: inactive

How did C=CCn1c(COc2ccccc2)nnc1SCC(=O)N/N=C/c1cc(Cl)ccc1O do in these assays?
KCNQ2 pot: -6.4; KCNQ2 block: -6.4*

How did CC(NC(=O)Nc1ccc(Cl)cc1)c1ccc2c(c1)OCO2 (centres undefined) do in these assays?
KCNQ2 block: inactive

What do the screens show for `CC1CCN(CCCNC(=O)c2ccc3c(=O)n(Cc4ccc(Cl)cc4)c(=S)[nH]c3c2)CC1`?
KCNQ2 pot: -5.9; KCNQ2 block: -5.9*

What do the screens show for `CCOC(=O)CSc1nnc(-c2ccco2)n1-c1ccccc1`?
KCNQ2 block: inactive

Results for Cc1ccc(CS(=O)(=O)CC(C)(O)c2ccccc2)cc1 (centres undefined) ?
KCNQ2 block: inactive

How did CCn1c(/C=C/c2ccccc2)nc2ccccc21 do in these assays?
KCNQ2 block: inactive

Results for COc1ccc([N+](=O)[O-])cc1/C=N/NC(=O)Cc1ccccc1 ?
KCNQ2 pot: 6*; KCNQ2 block: inactive

What do the screens show for `CO/N=C(\Cn1ncc(N2CCCC2)c(Br)c1=O)c1ccc(Cl)cc1`?
KCNQ2 block: inactive

Results for Cc1ccc(OCCCC(=O)NC2CCCCC2)cc1 ?
KCNQ2 block: inactive

How did Cc1ccccc1N(CC(=O)NC1CCCC1)C(=O)c1oc(C(C)(C)C)cc1C do in these assays?
KCNQ2 block: inactive

Results for CCC(=O)OCCNc1cc(Sc2nc3ccccc3s2)c2nonc2c1[N+](=O)[O-] ?
KCNQ2 pot: -7.5; KCNQ2 block: -7.5*

What do the screens show for `CC(C)(C)C1CCC(=O)N(CCSc2ccccc2)CC1` (centres undefined)?
KCNQ2 block: inactive

What do the screens show for `COCCN1C(=O)/C(=C/c2ccc(OCc3ccc(C(=O)O)cc3)c(OC)c2)SC1=Nc1ccccc1`?
KCNQ2 pot: -6.1; KCNQ2 block: -6.1*

What do the screens show for `Cc1onc(-c2ccc(Cl)cc2)c1-c1ccnc(SCC(=O)Nc2ccc(C(C)C)cc2)n1`?
KCNQ2 pot: -5.6; KCNQ2 block: -5.6*

How did Cc1cc(=O)[nH]c(SCC(=O)N2CCCc3ccccc32)n1 do in these assays?
KCNQ2 pot: -6.2; KCNQ2 block: -6.2*

How did Cc1cc(C(=O)CCC(=O)Nc2ncccc2O)c(C)s1 do in these assays?
KCNQ2 pot: 2; KCNQ2 block: inactive

How did CCn1c(C)c(C)c2cc(C(=O)Nc3cccc(Cl)c3)ccc21 do in these assays?
KCNQ2 pot: -6.6; KCNQ2 block: -6.6*

What do the screens show for `O=C(C1=C[C@@H](c2ccc(Br)cc2)C[C@@H](OCc2ccc(CO)cc2)O1)N1CCN(Cc2ccc3c(c2)OCO3)CC1`?
KCNQ2 pot: -6.3; KCNQ2 block: -6.3*

Results for O=C(OCn1ncc(Br)c(Br)c1=O)c1ccc(F)cc1 ?
KCNQ2 pot: -5.6; KCNQ2 block: -5.6*

How did CC(C)(C)OC(=O)NC1CCN(S(=O)(=O)c2ccc3c(c2)OCCO3)CC1 do in these assays?
KCNQ2 pot: 0.18; KCNQ2 block: inactive

How did CC(C)C(OC(=O)/C=C/c1ccc2c(c1)OCO2)C(=O)NC(N)=O (centres undefined) do in these assays?
KCNQ2 block: inactive

What do the screens show for `COc1ccc(OCC(=O)Nc2ccc3nc(C)sc3c2)cc1`?
KCNQ2 pot: -9.6; KCNQ2 block: -9.6*

What do the screens show for `COc1cccc(NC(=O)CN(C)C(=O)CN2C(=O)NC(C)(c3ccc4ccccc4c3)C2=O)c1` (centres undefined)?
KCNQ2 pot: 0.82; KCNQ2 block: inactive

What do the screens show for `O=C(/C=C/Nc1ccc(F)c(Cl)c1)c1ccccc1`?
KCNQ2 block: inactive
